Experimental data as given in ChEMBL document CHEMBL2218924, “A broad activity screen in support of a chemogenomic map for kinase signalling research and drug discovery” (Biochem J, 2013).

How the values were obtained:
[1] = molecular target: T1, Testis-specific serine/threonine-protein kinase 2 (Homo sapiens) (UniProt Q96PF2); settings: at 1 µM
T1 sequence (whole entry): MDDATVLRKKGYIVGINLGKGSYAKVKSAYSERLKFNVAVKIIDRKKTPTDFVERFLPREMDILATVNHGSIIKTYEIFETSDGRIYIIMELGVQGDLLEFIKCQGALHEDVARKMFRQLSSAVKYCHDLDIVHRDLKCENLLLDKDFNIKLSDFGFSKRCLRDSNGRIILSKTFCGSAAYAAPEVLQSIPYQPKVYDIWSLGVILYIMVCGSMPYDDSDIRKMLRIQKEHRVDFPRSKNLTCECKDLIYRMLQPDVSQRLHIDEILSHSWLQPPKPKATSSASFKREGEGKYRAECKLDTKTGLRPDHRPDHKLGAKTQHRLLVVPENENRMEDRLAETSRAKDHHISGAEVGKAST

[2] = molecular target: Hepatocyte growth factor receptor (Homo sapiens) (UniProt P08581); settings: at 10 µM
Hepatocyte growth factor receptor (Homo sapiens), sequence (P08581 whole entry): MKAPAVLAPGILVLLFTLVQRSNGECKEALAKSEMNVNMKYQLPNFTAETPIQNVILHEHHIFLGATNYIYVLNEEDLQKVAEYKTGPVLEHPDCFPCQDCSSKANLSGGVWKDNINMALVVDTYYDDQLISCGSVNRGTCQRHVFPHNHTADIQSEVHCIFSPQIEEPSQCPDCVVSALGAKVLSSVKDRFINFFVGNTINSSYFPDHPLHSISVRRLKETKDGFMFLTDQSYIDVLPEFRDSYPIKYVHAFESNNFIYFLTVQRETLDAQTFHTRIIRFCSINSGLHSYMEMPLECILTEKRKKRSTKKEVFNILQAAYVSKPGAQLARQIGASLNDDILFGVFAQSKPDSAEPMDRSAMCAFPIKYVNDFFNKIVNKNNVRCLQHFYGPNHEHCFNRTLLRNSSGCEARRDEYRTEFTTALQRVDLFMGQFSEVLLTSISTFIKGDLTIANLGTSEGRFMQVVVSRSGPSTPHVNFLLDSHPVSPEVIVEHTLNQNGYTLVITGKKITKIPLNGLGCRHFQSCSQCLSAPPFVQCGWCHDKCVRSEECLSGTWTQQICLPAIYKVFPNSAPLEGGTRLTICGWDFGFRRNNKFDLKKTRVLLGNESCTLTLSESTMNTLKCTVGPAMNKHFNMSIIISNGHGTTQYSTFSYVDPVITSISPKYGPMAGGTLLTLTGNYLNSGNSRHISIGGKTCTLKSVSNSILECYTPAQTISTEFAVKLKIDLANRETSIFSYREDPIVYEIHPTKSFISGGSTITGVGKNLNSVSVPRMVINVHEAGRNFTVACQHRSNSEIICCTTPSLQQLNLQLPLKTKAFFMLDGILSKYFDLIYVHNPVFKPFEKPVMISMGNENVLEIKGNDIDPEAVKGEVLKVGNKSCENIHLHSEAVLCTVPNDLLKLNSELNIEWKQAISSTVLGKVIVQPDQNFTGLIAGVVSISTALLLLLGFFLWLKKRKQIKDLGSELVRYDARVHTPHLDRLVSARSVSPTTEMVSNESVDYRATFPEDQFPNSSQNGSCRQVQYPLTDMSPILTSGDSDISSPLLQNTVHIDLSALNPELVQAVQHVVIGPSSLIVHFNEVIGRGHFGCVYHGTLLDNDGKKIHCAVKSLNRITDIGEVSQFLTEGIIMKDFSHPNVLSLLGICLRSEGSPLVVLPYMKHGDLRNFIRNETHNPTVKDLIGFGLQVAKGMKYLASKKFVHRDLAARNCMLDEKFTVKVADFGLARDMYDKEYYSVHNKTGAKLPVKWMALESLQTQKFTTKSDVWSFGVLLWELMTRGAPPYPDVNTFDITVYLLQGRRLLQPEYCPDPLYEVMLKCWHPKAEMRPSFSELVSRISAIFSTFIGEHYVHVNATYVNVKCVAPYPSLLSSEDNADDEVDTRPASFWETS

[3] = molecular target: MAP kinase-interacting serine/threonine-protein kinase 2 (Homo sapiens) (UniProt Q9HBH9); settings: at 10 µM
MAP kinase-interacting serine/threonine-protein kinase 2 (Homo sapiens), sequence (Q9HBH9 whole entry, looked up): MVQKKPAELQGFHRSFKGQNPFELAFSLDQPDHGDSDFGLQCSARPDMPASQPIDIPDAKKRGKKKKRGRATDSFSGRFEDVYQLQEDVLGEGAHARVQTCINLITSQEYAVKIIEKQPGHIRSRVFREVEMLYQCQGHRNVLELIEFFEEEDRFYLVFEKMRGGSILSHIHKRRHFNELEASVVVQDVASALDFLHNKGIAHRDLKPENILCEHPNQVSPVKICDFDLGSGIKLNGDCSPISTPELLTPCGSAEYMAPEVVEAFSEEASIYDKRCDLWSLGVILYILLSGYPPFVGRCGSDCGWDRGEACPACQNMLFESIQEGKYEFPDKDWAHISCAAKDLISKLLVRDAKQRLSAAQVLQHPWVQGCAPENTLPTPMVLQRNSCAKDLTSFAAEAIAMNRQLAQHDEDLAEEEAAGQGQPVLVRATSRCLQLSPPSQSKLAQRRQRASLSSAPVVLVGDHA

[4] = molecular target: T2, Muscle, skeletal receptor tyrosine-protein kinase (Homo sapiens) (UniProt O15146); settings: at 1 µM
T2 sequence (whole entry): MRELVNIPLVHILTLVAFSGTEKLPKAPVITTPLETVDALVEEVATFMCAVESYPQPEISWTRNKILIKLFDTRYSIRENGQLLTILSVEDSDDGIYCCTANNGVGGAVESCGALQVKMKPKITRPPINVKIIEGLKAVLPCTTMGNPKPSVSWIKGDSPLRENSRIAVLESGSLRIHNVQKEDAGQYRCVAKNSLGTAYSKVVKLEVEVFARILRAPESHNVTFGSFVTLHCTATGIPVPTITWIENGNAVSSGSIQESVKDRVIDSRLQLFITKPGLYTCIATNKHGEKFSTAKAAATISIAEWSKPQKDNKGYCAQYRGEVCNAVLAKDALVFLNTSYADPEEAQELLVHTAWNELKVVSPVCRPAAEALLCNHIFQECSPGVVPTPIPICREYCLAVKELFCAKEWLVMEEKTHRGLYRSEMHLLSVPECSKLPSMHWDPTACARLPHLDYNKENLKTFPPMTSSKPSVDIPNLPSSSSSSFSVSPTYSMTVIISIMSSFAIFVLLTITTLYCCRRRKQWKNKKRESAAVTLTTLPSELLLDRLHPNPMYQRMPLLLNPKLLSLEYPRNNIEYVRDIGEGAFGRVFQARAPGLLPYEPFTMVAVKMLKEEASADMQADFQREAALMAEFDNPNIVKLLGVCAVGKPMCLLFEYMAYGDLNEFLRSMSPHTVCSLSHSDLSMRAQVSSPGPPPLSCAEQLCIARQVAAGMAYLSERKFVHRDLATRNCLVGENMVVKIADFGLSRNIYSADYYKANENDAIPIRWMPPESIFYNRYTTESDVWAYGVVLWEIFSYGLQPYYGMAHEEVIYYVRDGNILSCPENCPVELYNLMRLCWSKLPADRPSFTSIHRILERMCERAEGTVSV

[5] = molecular target: T2, Muscle, skeletal receptor tyrosine-protein kinase (Homo sapiens); settings: at 10 µM
[6] = molecular target: Serine/threonine-protein kinase tousled-like 2 (Homo sapiens) (UniProt Q86UE8); settings: at 1 µM
Serine/threonine-protein kinase tousled-like 2 (Homo sapiens), sequence (Q86UE8 whole entry, looked up): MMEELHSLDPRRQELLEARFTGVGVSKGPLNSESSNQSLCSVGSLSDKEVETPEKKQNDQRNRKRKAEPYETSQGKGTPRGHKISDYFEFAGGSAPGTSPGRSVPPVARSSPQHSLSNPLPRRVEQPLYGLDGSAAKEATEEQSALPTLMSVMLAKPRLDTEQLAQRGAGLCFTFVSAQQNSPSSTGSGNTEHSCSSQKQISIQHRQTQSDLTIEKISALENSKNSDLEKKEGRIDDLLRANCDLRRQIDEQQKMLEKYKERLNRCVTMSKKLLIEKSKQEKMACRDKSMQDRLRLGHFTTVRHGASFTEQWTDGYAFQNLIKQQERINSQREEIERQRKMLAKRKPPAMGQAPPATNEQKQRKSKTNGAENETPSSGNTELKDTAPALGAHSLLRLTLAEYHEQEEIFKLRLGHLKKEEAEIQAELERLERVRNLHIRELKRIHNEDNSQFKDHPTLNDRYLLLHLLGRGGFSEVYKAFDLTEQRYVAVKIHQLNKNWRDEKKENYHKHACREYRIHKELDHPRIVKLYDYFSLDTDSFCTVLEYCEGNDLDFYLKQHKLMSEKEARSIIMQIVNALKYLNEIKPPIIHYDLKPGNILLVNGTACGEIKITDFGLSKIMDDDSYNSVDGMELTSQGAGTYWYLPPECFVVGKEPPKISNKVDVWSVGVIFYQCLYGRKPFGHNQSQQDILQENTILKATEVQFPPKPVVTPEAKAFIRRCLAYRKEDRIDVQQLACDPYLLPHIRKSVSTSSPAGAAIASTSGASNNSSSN

[7] = molecular target: Serine/threonine-protein kinase tousled-like 2 (Homo sapiens) (UniProt Q86UE8); settings: at 10 µM
[8] = molecular target: T3, Tyrosine-protein kinase Mer (Homo sapiens) (UniProt Q12866); settings: at 1 µM
T3 sequence (whole entry): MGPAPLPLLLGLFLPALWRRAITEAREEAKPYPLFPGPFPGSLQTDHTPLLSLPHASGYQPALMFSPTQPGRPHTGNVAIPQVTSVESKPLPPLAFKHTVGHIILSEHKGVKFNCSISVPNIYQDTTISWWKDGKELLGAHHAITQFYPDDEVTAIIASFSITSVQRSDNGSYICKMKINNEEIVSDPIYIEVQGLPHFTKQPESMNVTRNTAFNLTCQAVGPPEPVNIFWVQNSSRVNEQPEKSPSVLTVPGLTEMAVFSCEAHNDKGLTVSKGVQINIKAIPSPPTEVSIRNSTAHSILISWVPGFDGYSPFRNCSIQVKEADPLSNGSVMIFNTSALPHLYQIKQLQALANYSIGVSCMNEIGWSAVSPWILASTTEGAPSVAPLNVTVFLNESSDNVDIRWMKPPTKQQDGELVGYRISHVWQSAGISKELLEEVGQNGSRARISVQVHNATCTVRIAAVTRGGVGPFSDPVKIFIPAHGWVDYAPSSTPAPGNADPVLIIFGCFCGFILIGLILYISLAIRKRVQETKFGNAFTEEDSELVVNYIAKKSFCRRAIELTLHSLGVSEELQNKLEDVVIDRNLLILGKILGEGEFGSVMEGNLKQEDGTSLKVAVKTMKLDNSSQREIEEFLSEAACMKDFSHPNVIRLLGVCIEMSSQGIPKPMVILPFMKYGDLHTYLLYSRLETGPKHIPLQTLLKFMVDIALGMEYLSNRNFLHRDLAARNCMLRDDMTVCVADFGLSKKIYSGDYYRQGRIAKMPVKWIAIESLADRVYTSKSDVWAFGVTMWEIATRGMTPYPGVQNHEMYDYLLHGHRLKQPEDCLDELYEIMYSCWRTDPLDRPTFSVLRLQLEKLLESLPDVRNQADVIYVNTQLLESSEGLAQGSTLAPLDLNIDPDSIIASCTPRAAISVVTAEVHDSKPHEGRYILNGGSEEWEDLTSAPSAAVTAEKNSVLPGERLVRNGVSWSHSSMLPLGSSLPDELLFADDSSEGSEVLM

[9] = molecular target: T3, Tyrosine-protein kinase Mer (Homo sapiens); settings: at 10 µM
[10] = molecular target: Hepatocyte growth factor receptor (Homo sapiens) (UniProt P08581); settings: at 1 µM
[11] = molecular target: MAP kinase-interacting serine/threonine-protein kinase 2 (Homo sapiens) (UniProt Q9HBH9); settings: at 1 µM
[12] = molecular target: T4, Serine/threonine-protein kinase Nek11 (Homo sapiens) (UniProt Q8NG66); settings: at 1 µM
T4 sequence (whole entry): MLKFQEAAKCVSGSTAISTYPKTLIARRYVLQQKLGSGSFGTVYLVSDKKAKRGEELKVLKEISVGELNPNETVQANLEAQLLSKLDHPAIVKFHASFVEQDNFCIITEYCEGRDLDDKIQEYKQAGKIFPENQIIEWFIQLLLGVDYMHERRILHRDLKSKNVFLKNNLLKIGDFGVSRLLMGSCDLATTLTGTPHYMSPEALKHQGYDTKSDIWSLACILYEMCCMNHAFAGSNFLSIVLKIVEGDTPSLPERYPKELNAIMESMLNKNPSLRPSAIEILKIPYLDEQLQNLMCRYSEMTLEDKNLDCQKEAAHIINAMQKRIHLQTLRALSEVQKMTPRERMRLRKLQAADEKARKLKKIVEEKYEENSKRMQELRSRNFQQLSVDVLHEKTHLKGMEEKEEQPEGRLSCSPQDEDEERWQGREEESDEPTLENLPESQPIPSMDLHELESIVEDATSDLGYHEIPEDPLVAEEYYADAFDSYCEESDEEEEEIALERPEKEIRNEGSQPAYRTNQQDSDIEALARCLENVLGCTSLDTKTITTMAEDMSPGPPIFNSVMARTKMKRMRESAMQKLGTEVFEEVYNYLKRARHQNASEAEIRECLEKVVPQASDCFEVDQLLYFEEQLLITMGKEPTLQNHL

[13] = molecular target: T4, Serine/threonine-protein kinase Nek11 (Homo sapiens); settings: at 10 µM
[14] = molecular target: T5, Serine/threonine-protein kinase Nek2 (Homo sapiens) (UniProt P51955); settings: at 1 µM
T5 sequence (whole entry): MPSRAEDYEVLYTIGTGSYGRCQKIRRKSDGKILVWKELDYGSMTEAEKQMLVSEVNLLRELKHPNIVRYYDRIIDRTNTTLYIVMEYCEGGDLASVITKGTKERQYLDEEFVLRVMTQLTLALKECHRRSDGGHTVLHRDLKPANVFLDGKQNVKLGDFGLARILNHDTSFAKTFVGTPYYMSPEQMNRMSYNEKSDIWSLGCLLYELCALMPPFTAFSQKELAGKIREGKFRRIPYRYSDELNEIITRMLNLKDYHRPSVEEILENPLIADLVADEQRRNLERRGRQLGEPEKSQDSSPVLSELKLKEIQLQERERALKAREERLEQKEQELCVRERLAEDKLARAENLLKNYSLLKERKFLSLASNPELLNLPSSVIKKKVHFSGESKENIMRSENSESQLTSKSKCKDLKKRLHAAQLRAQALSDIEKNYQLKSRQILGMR

[15] = molecular target: T5, Serine/threonine-protein kinase Nek2 (Homo sapiens); settings: at 10 µM
[16] = molecular target: T6, Serine/threonine-protein kinase Nek3 (Homo sapiens) (UniProt P51956); settings: at 1 µM
T6 sequence (whole entry): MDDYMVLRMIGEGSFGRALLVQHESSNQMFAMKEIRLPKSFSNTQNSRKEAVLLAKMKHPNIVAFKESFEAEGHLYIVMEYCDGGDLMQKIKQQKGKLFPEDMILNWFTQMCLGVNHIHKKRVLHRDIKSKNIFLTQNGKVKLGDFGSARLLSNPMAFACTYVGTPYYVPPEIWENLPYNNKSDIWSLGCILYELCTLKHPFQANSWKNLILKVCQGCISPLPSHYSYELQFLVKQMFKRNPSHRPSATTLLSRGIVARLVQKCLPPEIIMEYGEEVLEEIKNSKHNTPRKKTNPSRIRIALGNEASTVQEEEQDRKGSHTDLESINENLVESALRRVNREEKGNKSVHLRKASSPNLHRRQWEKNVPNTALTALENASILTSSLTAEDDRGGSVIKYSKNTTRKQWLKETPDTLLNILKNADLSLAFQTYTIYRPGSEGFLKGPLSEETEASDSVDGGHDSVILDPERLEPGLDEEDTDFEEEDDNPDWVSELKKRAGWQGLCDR

[17] = molecular target: T6, Serine/threonine-protein kinase Nek3 (Homo sapiens); settings: at 10 µM
[18] = molecular target: T7, Testis-specific serine/threonine-protein kinase 1 (Homo sapiens) (UniProt Q9BXA7); settings: at 1 µM
T7 sequence (whole entry): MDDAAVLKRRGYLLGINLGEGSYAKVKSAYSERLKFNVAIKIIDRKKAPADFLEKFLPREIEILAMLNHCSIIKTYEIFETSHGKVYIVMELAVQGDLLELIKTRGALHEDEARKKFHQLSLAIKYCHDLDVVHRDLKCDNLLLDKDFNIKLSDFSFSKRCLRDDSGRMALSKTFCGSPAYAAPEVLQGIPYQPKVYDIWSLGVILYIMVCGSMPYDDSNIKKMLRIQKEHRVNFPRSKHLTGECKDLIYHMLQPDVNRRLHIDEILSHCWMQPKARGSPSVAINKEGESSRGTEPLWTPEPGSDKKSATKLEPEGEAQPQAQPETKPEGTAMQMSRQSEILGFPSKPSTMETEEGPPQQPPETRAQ

[19] = molecular target: T7, Testis-specific serine/threonine-protein kinase 1 (Homo sapiens); settings: at 10 µM
[20] = molecular target: T1, Testis-specific serine/threonine-protein kinase 2 (Homo sapiens); settings: at 10 µM

CC(=O)O/N=C1\C(=C2\C(=O)Nc3cc(Br)ccc32)Nc2ccccc21
residual activity [1]: 79%

O=C1Nc2ccc(Cl)cc2/C1=C/c1cc(Cl)c(O)c(Cl)c1
residual activity [1]: 76%

COc1ccc2c(c1)/C(=C/c1cnc[nH]1)C(=O)N2
residual activity [2]: 42% | residual activity [3]: 40% | residual activity [4]: 80% | residual activity [5]: 27% | residual activity [6]: 63% | residual activity [7]: 11%

CC(=O)c1ccc(N2CCOCC2)cc1O
residual activity [1]: 89%

O=C1Nc2ccc3ncsc3c2/C1=C/c1c[nH]cn1
residual activity [8]: 6% | residual activity [9]: 2% | residual activity [10]: 18% | residual activity [2]: 4% | residual activity [11]: 9% | residual activity [3]: 4% | residual activity [4]: 53% | residual activity [5]: 11% | residual activity [12]: 50% | residual activity [13]: 13% | residual activity [14]: 64% | residual activity [15]: 39% | residual activity [16]: 102% | residual activity [17]: 32% | residual activity [6]: 19% | residual activity [7]: 3% | residual activity [18]: 68% | residual activity [19]: 31% | residual activity [1]: 89% | residual activity [20]: 86%

N/C(=N\[N+](=O)[O-])N/N=C\c1ccc(-c2cccc([N+](=O)[O-])c2)o1
residual activity [4]: 93% | residual activity [5]: 91% | residual activity [12]: 73% | residual activity [13]: 72% | residual activity [16]: 74% | residual activity [17]: 93% | residual activity [6]: 95% | residual activity [7]: 90% | residual activity [1]: 91% | residual activity [20]: 80%

CC(C)(C)c1cc(C=C(C#N)C#N)cc(Br)c1O
residual activity [8]: 116% | residual activity [4]: 121% | residual activity [5]: 72% | residual activity [13]: 109% | residual activity [15]: 101% | residual activity [16]: 115% | residual activity [17]: 109% | residual activity [6]: 112% | residual activity [7]: 98% | residual activity [18]: 105% | residual activity [19]: 101% | residual activity [1]: 113%

O=C1NC(=O)c2cc(Nc3ccc(F)cc3)c(Nc3ccc(F)cc3)cc21
residual activity [1]: 91%

O=C1NC(=O)c2c1c1c3ccccc3n3c1c1c2c2ccccc2n1C1CCC3O1
residual activity [8]: 34% | residual activity [9]: 11% | residual activity [11]: 97% | residual activity [3]: 95% | residual activity [12]: 91% | residual activity [13]: 87% | residual activity [6]: 62% | residual activity [7]: 68% | residual activity [18]: 92% | residual activity [19]: 70% | residual activity [1]: 82% | residual activity [20]: 96%

COc1ccc2c(c[n+](C)c3c4cc5c(cc4ccc23)OCO5)c1OC
residual activity [10]: 94% | residual activity [2]: 85% | residual activity [3]: 82% | residual activity [5]: 95% | residual activity [14]: 76% | residual activity [15]: 68% | residual activity [16]: 110% | residual activity [17]: 60% | residual activity [6]: 95% | residual activity [7]: 92%
